From PubChem BioAssay come the findings set out here.

Experiment [1] in a line: small molecules captured by biotinylated probe aFSTL3 – biochemical, small-molecule microarray, fluorescence 635/667, stem cell growth factor project, primary screen (AID 1064).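 Note: measures binding of the biotinylated anti-FSTL3 antibody to printed compounds.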 As to conditions: higher = more signal.
Experiment [2] in a line: binders from COS7 lysate, DM2A8 probe, primary screen, torsin A project, cell lysate, small-molecule microarray, fluorescence 635/667 (AID 1065). The following applies: higher = more signal, COS7 lysate expressing mutant human TOR1A.
Experiment [3] in a line: small molecules captured by biotinylated probe aFGF2 – biochemical, small-molecule microarray, fluorescence 635/667, stem cell growth factor project, primary screen (AID 1067).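 Note: measures binding of biotinylated aFGF2 protein to printed compounds on slides; z-score merges feature fluorescence and signal-to-noise across triplicate slides.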 The following applies: higher = more signal.
Experiment [4] is described as follows: small molecules captured by biotinylated probe aFGF10 – biochemical, small-molecule microarray, fluorescence 635/667, stem cell growth factor project, primary screen (AID 1071).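 Note: score merges 667 nm spot intensity and signal to noise from triplicate slides.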 As to conditions: higher = more signal.
The target of experiment [5] is Neurogenic locus notch homolog protein 2 (Homo sapiens) (UniProt Q04721). The experiment can be described thus: small molecules binding Notch2 protein – biochemical, small-molecule microarray, 635 nm fluorescence, stem cell growth factors, primary screen (AID 1073). As to conditions: higher = more signal.
For experiment [6], the target named is Pro-neuregulin-1, membrane-bound isoform (Homo sapiens) (UniProt Q02297). The experiment can be described thus: small molecules binding neuregulin-1 protein – biochemical, small-molecule microarray, fluorescence 635/667, psychiatric disease protein project, primary screen (AID 1075).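 Note: score combines 667 nm spot fluorescence with signal to noise.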 The following applies: NRG1 binding, 635 nm fluorescence, higher = more signal.

Experiment [7] has as its system Neuregulin-1 EGF-like domain. The experiment can be described thus: small molecules binding NRG1 EGF domain – biochemical, small-molecule microarray, 635 nm fluorescence, primary screen (AID 1081).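 Note: binding of the protein to compounds printed on small-molecule microarray slides.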 As to conditions: higher = more signal.
Experiment [8] is described as follows: FRG1 expression reporter modulators in myotubes – cell-based, C2C12 myotubes, firefly/Renilla luciferase, luminescence, FRG1 inhibition for FSHD, primary screen (AID 1084). The following applies: FRG1 promoter luciferase, higher = more signal, called active from +8 up or from −8 down.
Experiment [9] can be described thus: small molecules captured by biotinylated probe aFST – biochemical, small-molecule microarray, fluorescence 635/667, stem cell growth factor project, primary screen (AID 1086).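 Note: score merges 667 nm fluorescence with signal-to-noise of each printed compound spot.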 As to conditions: higher = more signal.
Experiment [10] is described as follows: binders of probe aHhip on microarray, primary screen, stem cell growth factor project, biochemical, small-molecule microarray, fluorescence 635/667 (AID 1087).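 Note: score merges spot fluorescence at 667nm with spot signal to noise ratio.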 As to conditions: higher = more signal.
Experiment [11] deals with PRMT1 (protein arginine N-methyltransferase 1). The experiment can be described thus: small molecules binding arginine methyltransferase PRMT1 – biochemical, small-molecule microarray, 635 nm fluorescence, primary screen (AID 1088).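 Note: binding of Prmt1 protein to compounds spotted on small-molecule microarray slides.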 As to conditions: higher = more signal.
Experiment [12] is described as follows: growth effects on S. cerevisiae YJM789 – YJM789 clinical isolate, OD600, 24 h, basal, primary screen (AID 1089).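 Note: growth of clinical yeast isolate S. cerevisiae YJM 789 seeded 1000 cells per well; test concentration not given here.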 As to conditions: higher = more signal, called active from +8 up or from −8 down.
The nature of experiment [13]: S. pombe growth modifiers, basal conditions – strain 972, OD600, 24 h, no modulator, primary screen (AID 1090).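 Note: basal condition with compound alone and no growth modifier present; test concentration not given here.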 The following applies: S. pombe 972 growth, higher = more signal, called active from +8 up or from −8 down.
Experiment [14] can be described thus: budding yeast growth modifiers under rapamycin – strain BY4716, OD600, 96 h, primary screen (AID 1091). Note: test concentration not given here. As to conditions: S. cerevisiae BY4716 + rapamycin, higher = more signal, called active from +8 up or from −8 down.
The target in experiment [15] is Torsin-1A-interacting protein 2 (Homo sapiens) (UniProt Q8NFQ8). The experiment is described as follows: small molecules binding lysate-expressed LULL1 – cell lysate, human LULL1 lysate, 635/667 nm fluorescence, primary screen (AID 1092).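 Note: probe is lysate of COS7 cells overexpressing human LULL1; score merges per-feature 667 nm fluorescence with signal-to-noise.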 The following applies: small-molecule microarray, hLULL1 lysate binding, 635 nm fluorescence; higher = more signal.
Experiment [16] can be described thus: optical density change of DRC41 E. coli – strain DRC41, OD650, 24 h, E. coli filamentation project, primary screen (AID 1093).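 Note: MC1000 strain lacking acrAB efflux and sulA so SOS filamentation is blocked; test concentration not given here.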 The following applies: E. coli DRC41 growth, higher = more signal, called active from +8 up or from −8 down.
The nature of experiment [17]: probe aLefty2 binding to arrayed compounds – biochemical, biotinylated probe, 635/667 nm fluorescence, primary screen (AID 1094).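 Note: score merges spot fluorescence near 667 nm with spot signal-to-noise ratio.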 The following applies: small-molecule microarray, higher = more signal.
Experiment [18] has as its system Noggin (protein binding on small-molecule microarray). The experiment can be described thus: small molecules binding Noggin protein – biochemical, 635/667 nm fluorescence, primary screen (AID 1095).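 Note: score merges 667 nm feature fluorescence with signal to noise over triplicate slides.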 The following applies: 635 nm fluorescence, higher = more signal.
Experiment [19] addresses Neurogenic locus notch homolog protein 3 (Homo sapiens) (UniProt Q9UM47). The experiment is described as follows: small molecules binding NOTCH3 protein – biochemical, 635/667 nm fluorescence, primary screen (AID 1096). As to conditions: small-molecule microarray, 635 nm fluorescence, higher = more signal.
A short description of experiment [20]: probe aEGFR binding to arrayed compounds – biochemical, biotinylated probe, 635/667 nm fluorescence, primary screen (AID 1097).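 Note: probe is a biotinylated anti-EGFR antibody binding compounds printed on slides; score combines fluorescence near 667 nm and signal to noise of each spot.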 As to conditions: small-molecule microarray, higher = more signal.

Calls of active or inactive are those of the source.

Torsin-1A-interacting protein 2 (Homo sapiens), sequence (Q8NFQ8 whole entry, looked up): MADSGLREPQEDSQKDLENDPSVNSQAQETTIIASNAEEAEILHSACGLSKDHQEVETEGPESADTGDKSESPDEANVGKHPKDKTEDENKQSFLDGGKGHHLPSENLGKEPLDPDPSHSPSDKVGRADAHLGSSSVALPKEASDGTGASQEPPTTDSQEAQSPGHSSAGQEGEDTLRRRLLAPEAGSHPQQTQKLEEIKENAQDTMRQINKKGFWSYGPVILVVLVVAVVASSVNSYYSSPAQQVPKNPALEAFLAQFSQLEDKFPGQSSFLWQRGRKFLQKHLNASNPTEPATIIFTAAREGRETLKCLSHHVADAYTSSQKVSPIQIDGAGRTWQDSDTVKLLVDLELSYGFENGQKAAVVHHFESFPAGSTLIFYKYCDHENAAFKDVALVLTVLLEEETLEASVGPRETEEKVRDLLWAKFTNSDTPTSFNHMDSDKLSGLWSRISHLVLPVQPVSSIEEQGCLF
Neurogenic locus notch homolog protein 2 (Homo sapiens), sequence (Q04721 whole entry, looked up, canonical isoform): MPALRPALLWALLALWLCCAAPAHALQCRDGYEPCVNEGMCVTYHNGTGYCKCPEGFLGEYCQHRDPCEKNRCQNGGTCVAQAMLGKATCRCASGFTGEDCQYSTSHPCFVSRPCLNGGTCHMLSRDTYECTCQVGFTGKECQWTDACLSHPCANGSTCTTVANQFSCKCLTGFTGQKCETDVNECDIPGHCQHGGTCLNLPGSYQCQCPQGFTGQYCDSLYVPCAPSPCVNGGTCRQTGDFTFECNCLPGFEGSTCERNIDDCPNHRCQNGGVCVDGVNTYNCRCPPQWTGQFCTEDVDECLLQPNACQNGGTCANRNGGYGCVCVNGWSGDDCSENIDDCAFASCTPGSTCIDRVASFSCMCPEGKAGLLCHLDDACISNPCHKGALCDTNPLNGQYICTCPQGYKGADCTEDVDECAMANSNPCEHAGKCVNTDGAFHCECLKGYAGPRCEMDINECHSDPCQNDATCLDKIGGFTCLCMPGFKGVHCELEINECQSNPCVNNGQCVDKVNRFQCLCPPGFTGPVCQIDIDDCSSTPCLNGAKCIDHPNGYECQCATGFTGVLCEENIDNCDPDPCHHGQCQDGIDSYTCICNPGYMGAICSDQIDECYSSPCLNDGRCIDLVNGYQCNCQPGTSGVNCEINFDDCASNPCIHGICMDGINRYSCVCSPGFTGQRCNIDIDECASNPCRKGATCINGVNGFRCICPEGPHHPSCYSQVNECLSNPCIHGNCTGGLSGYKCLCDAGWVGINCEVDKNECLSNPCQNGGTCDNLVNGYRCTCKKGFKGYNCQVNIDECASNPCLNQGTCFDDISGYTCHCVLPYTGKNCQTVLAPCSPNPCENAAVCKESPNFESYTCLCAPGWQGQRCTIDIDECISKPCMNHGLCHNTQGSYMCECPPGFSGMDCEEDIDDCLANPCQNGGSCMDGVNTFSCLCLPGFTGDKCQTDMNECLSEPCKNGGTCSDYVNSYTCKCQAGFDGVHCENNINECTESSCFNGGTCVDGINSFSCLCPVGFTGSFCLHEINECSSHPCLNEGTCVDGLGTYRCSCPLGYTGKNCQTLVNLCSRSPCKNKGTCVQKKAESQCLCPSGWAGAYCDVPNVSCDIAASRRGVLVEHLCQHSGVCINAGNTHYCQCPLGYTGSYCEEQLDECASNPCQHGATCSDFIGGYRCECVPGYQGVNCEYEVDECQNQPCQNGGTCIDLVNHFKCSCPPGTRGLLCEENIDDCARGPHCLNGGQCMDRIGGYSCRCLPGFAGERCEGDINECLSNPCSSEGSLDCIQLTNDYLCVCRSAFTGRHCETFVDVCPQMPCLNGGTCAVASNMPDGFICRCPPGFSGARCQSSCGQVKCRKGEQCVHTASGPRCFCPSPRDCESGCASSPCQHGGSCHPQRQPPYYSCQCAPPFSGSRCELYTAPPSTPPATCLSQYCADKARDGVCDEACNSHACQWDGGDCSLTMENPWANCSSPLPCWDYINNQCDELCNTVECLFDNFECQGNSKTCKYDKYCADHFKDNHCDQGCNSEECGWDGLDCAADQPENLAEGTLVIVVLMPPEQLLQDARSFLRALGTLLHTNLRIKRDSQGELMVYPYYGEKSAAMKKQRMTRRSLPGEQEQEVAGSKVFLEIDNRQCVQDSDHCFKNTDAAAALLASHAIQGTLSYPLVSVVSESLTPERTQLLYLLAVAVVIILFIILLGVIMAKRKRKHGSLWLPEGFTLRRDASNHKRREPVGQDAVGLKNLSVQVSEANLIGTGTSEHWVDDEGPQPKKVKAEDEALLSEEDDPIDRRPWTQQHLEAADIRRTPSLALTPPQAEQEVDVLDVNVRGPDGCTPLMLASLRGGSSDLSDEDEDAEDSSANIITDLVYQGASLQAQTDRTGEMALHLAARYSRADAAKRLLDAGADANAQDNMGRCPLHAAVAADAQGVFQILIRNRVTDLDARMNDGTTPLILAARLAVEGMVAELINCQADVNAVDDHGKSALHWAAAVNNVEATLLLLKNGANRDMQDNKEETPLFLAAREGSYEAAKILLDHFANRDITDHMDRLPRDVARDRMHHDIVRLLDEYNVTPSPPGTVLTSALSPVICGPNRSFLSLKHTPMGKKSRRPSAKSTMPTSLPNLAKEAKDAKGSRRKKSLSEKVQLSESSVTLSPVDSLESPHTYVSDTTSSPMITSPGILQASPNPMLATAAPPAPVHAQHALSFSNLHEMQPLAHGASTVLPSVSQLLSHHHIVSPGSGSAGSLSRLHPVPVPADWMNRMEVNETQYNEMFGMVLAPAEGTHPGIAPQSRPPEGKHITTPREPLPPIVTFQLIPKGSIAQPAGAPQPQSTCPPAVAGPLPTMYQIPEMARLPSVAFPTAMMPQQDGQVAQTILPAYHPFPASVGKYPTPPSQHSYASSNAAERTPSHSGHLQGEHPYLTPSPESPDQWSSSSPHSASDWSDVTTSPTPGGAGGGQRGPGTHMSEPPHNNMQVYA
Pro-neuregulin-1, membrane-bound isoform (Homo sapiens), sequence (Q02297 whole entry, looked up, canonical isoform): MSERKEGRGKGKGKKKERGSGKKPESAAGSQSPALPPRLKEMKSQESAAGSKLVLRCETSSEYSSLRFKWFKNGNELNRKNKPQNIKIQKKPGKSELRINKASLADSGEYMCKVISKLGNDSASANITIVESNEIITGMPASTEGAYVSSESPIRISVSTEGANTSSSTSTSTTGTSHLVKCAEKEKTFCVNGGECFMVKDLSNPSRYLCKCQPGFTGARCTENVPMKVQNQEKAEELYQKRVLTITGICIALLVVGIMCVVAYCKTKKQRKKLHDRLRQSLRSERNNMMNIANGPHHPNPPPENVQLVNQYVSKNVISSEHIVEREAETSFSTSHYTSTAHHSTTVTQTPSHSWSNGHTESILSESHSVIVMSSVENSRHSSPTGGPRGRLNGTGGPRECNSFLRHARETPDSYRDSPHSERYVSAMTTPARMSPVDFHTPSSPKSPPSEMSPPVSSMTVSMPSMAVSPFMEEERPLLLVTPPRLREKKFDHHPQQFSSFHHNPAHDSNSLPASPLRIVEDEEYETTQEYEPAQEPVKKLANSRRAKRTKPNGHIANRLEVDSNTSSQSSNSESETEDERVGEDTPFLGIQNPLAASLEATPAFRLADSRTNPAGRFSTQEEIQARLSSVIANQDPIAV

Take `O=C1NC(=O)C2C1C=CC(C(O)C(c1ccccc1)c1ccccc1)N2Nc1ccccn1` (stereo not given): the composite z-score was 0.473 in [1]; 0.521 in experiment [2]; 0.162 in experiment [3]; 0.951 in experiment [4]; 1.05 in experiment [5]; 0.604 in experiment [6]. The composite z-score in [7] is 1.25; in experiment [9], 0.59; in experiment [10], -0.0959; in experiment [11], 0.72; in [15], 1.27; in experiment [17], 0.673. In addition, the composite z-score is -0.0976 in [18], 0.0943 in [19] and 0.389 in [20]. For the same compound, the z-score is 0.723 (inactive) in experiment [8]; 0.583 (inactive) in experiment [12]; 1.44 (inactive) in experiment [13]; -0.968 (inactive) in experiment [14]; -0.519 (inactive) in experiment [16].
Take `C=CCNC(=O)[C@@H]1[C@H]2C(=O)O[C@H](c3ccccc3)[C@H](c3ccccc3)N2[C@H](c2ccc(O)cc2)[C@@]12C(=O)Nc1ccc(C#CC3=CCCCC3)cc12`: the composite z-score in experiment [1] is -0.619; in experiment [2] it was 1.23; in [3], -0.0639; in [4], 1.1; in experiment [5], 0.87; in [6], 1.15. Moreover, the composite z-score in experiment [7] is 1.06; in experiment [9] it was -0.17; in [10], -0.426; in [11], 1.55; in experiment [15], 2.93; in [17], -0.162. Further, the composite z-score in experiment [18] amounted to 1.03; in experiment [19] it was 1.05; in experiment [20], 0.392. Besides, the z-score in experiment [8] is -0.231 (inactive); in experiment [12], 1.03 (inactive); in experiment [13], 0.185 (inactive); in experiment [14], 1.74 (inactive); in experiment [16], -0.43 (inactive).
On to `CC(C)(C)OC(=O)CC[C@@]1(C(=O)N2CCOCC2)N=C(c2ccc(OCCCO)cc2)O[C@@H]1c1ccccc1CN=[N+]=[N-]`, for which the composite z-score in experiment [1] was 0.12; in experiment [2] it was 0.161; in experiment [3] it was 0.254; in experiment [4] it was 0.674; in experiment [5], 1.1; in experiment [6], 1.88. Besides, the composite z-score in experiment [7] stood at 1.31; in [9], 0.694; in experiment [10], 0.186; in experiment [11], 1.38; in experiment [15], 3.83; in experiment [17], 0.313. Besides, the composite z-score is 1.06 in [18], 0.985 in experiment [19] and 0.103 in experiment [20]. The z-score in experiment [8] was 3.86 (inactive); in [12], -0.335 (inactive); in [13], -0.183 (inactive); in [14], -0.654 (inactive); in experiment [16] it was 0.675 (inactive).
Take `COCCCNC(=O)[C@@]1(Cc2ccccc2I)c2ccccc2C(=O)N(Cc2ccccc2C(F)(F)F)[C@H]1c1ccc(CO)cc1`: the composite z-score in [1] was 0.088; in experiment [2] it was 0.395; in experiment [3] it was -0.0232; in experiment [4], -0.283; in [5], -1.01; in experiment [6] it was 0.988. Further, the composite z-score was 1.05 in [7]; 0.341 in experiment [9]; 0.0826 in experiment [10]; 1.4 in [11]; 2.47 in experiment [15]; -0.0654 in [17]. The values for the composite z-score in [18], in experiment [19] and in [20] were -0.473, 0.03 and -0.291, respectively. For the same compound, the z-score is -1.78 (inactive) in experiment [8]; -0.784 (inactive) in experiment [12]; 0.25 (inactive) in experiment [13]; 0.437 (inactive) in [14]; -0.627 (inactive) in experiment [16].
`COc1ccc([Si](C)(C)[C@H]2[C@H](CC(=O)N(CCO)Cc3ccccc3)O[C@@]3(C(=O)N(c4ccccc4)c4ccccc43)[C@@H]2C)cc1`: the composite z-score was -0.249 in experiment [1]; -0.182 in experiment [2]; -0.0261 in experiment [3]; 0.638 in experiment [4]; 0.199 in [5]; 0.951 in [6]. Further, the composite z-score was 0.46 in experiment [7]; 0.294 in experiment [9]; -0.0581 in experiment [10]; 1.51 in experiment [11]; 1.79 in experiment [15]; -0.11 in [17]. Further, the composite z-score in experiment [18] is 1.3; in [19], 1.11; in experiment [20] it was -0.13. In addition, the z-score was -1.91 (inactive) in experiment [8]; 1.48 (inactive) in experiment [12]; 0.656 (inactive) in experiment [13]; 3.73 (inactive) in experiment [14]; -0.366 (inactive) in [16].
